Here are results for 48 compounds from PubChem BioAssay AID1851 (National Center for Advancing Translational Sciences (NCATS), 2009).

Among all 16,000 compounds or so, about 4,000 (25%) were called active. Another 26% or so got no clear call; they are omitted. These entries were drawn from the full list. Values without a mark were called inactive. The call rests on the fitted dose curve; in most records, active means well fitted curve in the direction sought with a large enough effect; inconclusive means small, poorly fitted or top-dose-only effect, or effect the other way; inactive means no such curve, though single readings can be large or run the other way.

What is called AC50 is the concentration giving half of the maximal activity seen.
On the % scale 0 is the no-effect control and ±100 the full control effect.

For the assay, the target named is Cytochrome P450 2C9 (Homo sapiens) (UniProt P11712). The assay can be described thus: Cytochrome panel assay with activity outcomes. The note with it: recombinant CYP, pro-luciferin dealkylation, luminescence, p450-cyp2c9; series mostly up to 57.1 µM; activity, negative = inhibition: at the top concentration.
Sequence of Cytochrome P450 2C9 (Homo sapiens) (P11712 whole entry, looked up): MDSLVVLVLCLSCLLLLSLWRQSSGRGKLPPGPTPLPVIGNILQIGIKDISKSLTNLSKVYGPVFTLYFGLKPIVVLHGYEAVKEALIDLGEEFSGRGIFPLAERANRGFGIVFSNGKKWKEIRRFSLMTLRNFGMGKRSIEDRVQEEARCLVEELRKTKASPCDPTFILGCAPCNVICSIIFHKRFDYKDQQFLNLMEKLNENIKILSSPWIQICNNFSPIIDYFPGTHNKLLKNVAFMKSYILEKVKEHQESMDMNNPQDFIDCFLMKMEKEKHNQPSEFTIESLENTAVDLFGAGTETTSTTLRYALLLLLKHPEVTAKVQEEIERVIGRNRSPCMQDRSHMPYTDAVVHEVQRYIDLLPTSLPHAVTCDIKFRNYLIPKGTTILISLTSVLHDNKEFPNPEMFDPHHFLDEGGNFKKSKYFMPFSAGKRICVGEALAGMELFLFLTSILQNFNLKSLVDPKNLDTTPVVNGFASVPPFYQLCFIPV
For `c1cn(-c2ccnc(-c3ccc4c(c3)OCO4)n2)cn1`, the activity, negative = inhibition was 4.3% [at 2.29 µM].

Turning to `CCc1cc2c(nc1CC)CCN(CC/C(C)=N/OCC[C@@H]1C=C[C@H](OC(C)=O)[C@H](COC(C)=O)O1)C2`, the activity, negative = inhibition is -1.15% [at 11.4 µM].

As for `Oc1c(Br)cc(Br)cc1CN(Cc1cc(Br)cc(Br)c1O)C1CCCCC1`, the activity, negative = inhibition is -21.2% [at 11.4 µM].

On to `CCOC(=O)c1oc2ccccc2c1NC(=O)c1cc(OC)cc(OC)c1`, for which the concentration at half-maximal activity (AC50) is 14.1 µM (active).

On to `Cn1nc(C(F)(F)F)c(C(=O)Nc2ccc(F)cc2F)c1Sc1ccc(C(F)(F)F)cc1`, for which the half-maximal activity concentration (AC50) was 4.47 µM (active).

`Cc1cc(OCCn2cc(/C(N)=N/O)c3ccccc32)ccc1Cl`: the AC50 is 12.6 µM (active).

`COc1ccc(-n2c(=O)c(-c3ccccc3)nc3cncnc32)cc1`: the “activity, negative = inhibition” value was -26.2%.

As for `CC(C)[C@@H]1[C@H]2CC[C@H](C2)[C@H]1N`, the “activity, negative = inhibition” value is -9.4%.

For `O=C(NCCc1c[nH]c2ccccc12)[C@@H]1C[C@H]1[C@@H](NP(=O)(c1ccccc1)c1ccccc1)c1ccccc1`, the AC50 is 0.251 µM (active).

Consider `NC(=O)c1cccc(N)c1`, for which the AC50 was 12.6 µM (active).

Turning to `OC[C@@H]1O[C@H](O)[C@@H](Cl)[C@H](O)[C@@H]1O`, the “activity, negative = inhibition” value is 13.7%.

As for `CN(C)c1ncc2nc(-c3cccs3)c(=O)n(-c3ccccc3)c2n1`, the “activity, negative = inhibition” value was -16.4%.

In the case of `COc1ccc(O[C@H]2C=C[C@@H](c3ccccc3)O[C@@H]2CO/N=C\[C@@H](C)[C@H](OCc2ccccc2)C(C)C)cc1`, the activity, negative = inhibition was -24.2% [at 11.4 µM].

As for `CCCCn1c(=N)n(CC(=O)c2ccco2)c2ccccc21`, the “activity, negative = inhibition” value is -8.19%.

For the compound `Cc1ccccc1/C=C1\OC(=O)c2ccccc21`, the “activity, negative = inhibition” value is 33.4%.

In the case of `CN(C)CCCN1c2ccccc2Sc2cnccc21`, the activity, negative = inhibition was 5.82% [at 11.4 µM].

As to `COc1ccc(O[C@H]2C=C[C@@H](c3ccccc3)O[C@H]2CO/N=C2/c3cc(OC)ccc3O[C@@H](c3cccc(OC)c3)[C@H]2O)cc1`, the AC50 was 3.16 µM (active).

For `CCc1cccc2nc3c(c([Si](C)(C)C)c12)Cn1c-3cccc1=O`, the AC50 is 20 µM (active).

As to `COc1cccc([C@@H]2Oc3ccc(OC)cc3/C(=N/O[C@@H](C)c3cn([C@H]4COC[C@H]4O)nn3)[C@@H]2O)c1`, the activity, negative = inhibition is -15.5% [at 11.4 µM].

In the case of `COc1ccccc1CCn1c(=O)c(-c2ccccc2)nc2cncnc21`, the AC50 was 5.01 µM (active).

On to `Cc1ccccc1NS(=O)(=O)c1ccc2[nH]cc(C(=O)NCCCN3CCOCC3)c(=O)c2c1`, for which the AC50 is 12.6 µM (active).

For the compound `c1ccc2c(NCCN3CCOCC3)nc(-c3ccoc3)nc2c1`, the activity, negative = inhibition is -0.137% [at 2.29 µM].

Regarding `CCOc1cccc(CNCCNC(=O)c2nonc2N)c1`, the “activity, negative = inhibition” value is -17%.

`COc1cccc(Cn2c(NCc3cccnc3)nc3c2c(=O)n(C)c(=O)n3C)c1`: the AC50 is 6.31 µM (active).

Consider `CC(C)(C)NC(=O)CN(Cc1cccs1)C(=O)CCC(=O)Nc1nccs1`, for which the AC50 result is “inactive”.

With `Cc1ccc(C(C(=O)NC2CCCCC2)N(CC2CCCO2)C(=O)CNC(=O)c2cccs2)cc1` (stereo not drawn), the “activity, negative = inhibition” value was -15.9%.

As for `O=c1c(-c2ccc(F)cc2)nc2cncnc2n1-c1ccccc1`, the “activity, negative = inhibition” value was -21.2%.

For the compound `CCCCC(=O)Nc1ccc(C(=O)NNC(=O)CCc2ccccc2)cc1`, the “activity, negative = inhibition” value is 7.05%.

Consider `Clc1ccc(CSC2=NCCN2)cc1Cl`, for which the “activity, negative = inhibition” value was 9.47% [at 11.4 µM].

Regarding `CCC/C=C(\CCC)C(NC(=O)c1cccs1)c1ccc(C(=O)OC)cc1` (stereo not drawn), the AC50 was 2 µM (active).

Turning to `CC(=O)N1c2ccc(S(=O)(=O)CCC(=O)O)cc2CC1C` (stereo not drawn), the “activity, negative = inhibition” value was -18%.

As to `COc1ccccc1CNc1cc(-c2c(C)noc2C)ncn1`, the “activity, negative = inhibition” value was -2.44% [at 2.29 µM].

Consider `O=C(c1ccc2c(c1)N(Cc1ccc(F)cc1)C(=O)CS2)N1CCOCC1`, for which the AC50 is 17.8 µM (active).

On to `C[C@H](NCCC(c1ccccc1)c1ccccc1)c1ccccc1`, for which the activity, negative = inhibition was -21.9% [at 25.6 µM].

As for `N#Cc1c(-c2ccc(Cl)cc2)nc2n(c1=O)CCCS2`, the half-maximal activity concentration (AC50) is 12.6 µM (active).

Regarding `COc1ccc(-n2c(=O)c(-c3cccs3)nc3cnc(N4CCNCC4)nc32)cc1`, the “activity, negative = inhibition” value is -27.1%.

For `CS(=O)(=O)c1ccc([C@H](O)[C@H](CO)NC(=O)C(Cl)Cl)cc1`, the activity, negative = inhibition is 12.9% [at 25.6 µM].

As to `COc1ccc(-n2c(=O)c(-c3cccs3)nc3cncnc32)cc1`, the “activity, negative = inhibition” value is -4.83%.

In the case of `CC12CCC(C(=O)O)(C/C1=N\O)C2(C)C` (stereo not drawn), the “activity, negative = inhibition” value was 1.31%.

In the case of `O=C1CCCCCC1C1(O)C(=O)Nc2ccc(Br)cc21` (stereo not drawn), the “activity, negative = inhibition” value is -11.1%.

Consider `O=C(O)c1ccccc1C(=O)NCc1ccc(F)cc1`, for which the “activity, negative = inhibition” value was -12.1%.

For `CCCC(=O)n1nc(-c2cccnc2)nc1N`, the “activity, negative = inhibition” value is -36.4%.

As to `CCOC(=O)CNC(=O)c1cccnc1`, the “activity, negative = inhibition” value was -16.7%.

Take `O=C(CSc1nnc(COc2ccccc2)n1-c1ccccc1)c1ccccc1`: the half-maximal activity concentration (AC50) is 10 µM (active).

With `N#CC1=C(SCC(N)=O)NC2=C(C(=O)c3ccccc32)C1c1ccc(Cl)cc1` (stereo not drawn), the AC50 was 6.31 µM (active).

On to `COC(=O)[C@H]1C[C@@H]1[C@H](NC(=O)c1cccnc1)c1ccccc1`, for which the “activity, negative = inhibition” value is -10.7%.

`CC(C)(C[C@@]1(C)NC(=O)NC1=O)OCc1ccccc1`: the activity, negative = inhibition is 9.56% [at 11.4 µM].

For `COc1ccc(C(=O)Nc2scc(-c3ccc(Cl)cc3Cl)c2C(N)=O)cc1`, the AC50 was 0.631 µM (active).
